The record followed here is PubChem BioAssay AID990 (National Center for Advancing Translational Sciences (NCATS), 2007).

The source made the active and inactive calls.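 Rule for the calls: active = compound that made reporter-free parental cells show up as glowing objects under laser imaging, so likely a fluorescent false positive; inactive = the rest.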

The assay can be described thus: Parental Cell Counter Screen Assay for Epigenetic Modulators. The settings on record: parental c127i cells, compound fluorescence imaging, 30 h. The source says: NIH Molecular Libraries Screening Centers Network [MLSCN] NIH Chemical Genomics Center [NCGC] MLSCN Grant: 1 X01 MH079860-01 Assay Provider: Elisabeth D. Martinez, University of Texas SW Medical Center NCGC Assay Overview: This assay is a counter screen for the Locus Derepression (LDR) assay (PubChem AID 597). The LDR assay detects the derepression of a GFP reporter that is stably integrated in a region of the genome of murine c127i mammary cells that is presumably silenced. Compounds that cause derepression of the locus to express GFP are identified by enumerating GFP positive cells using a laser-scanning microplate cytometer. […] Compounds active in the parental c127i cells are likely fluorescent.
NCGC Assay Protocol Summary: Two hundred and fifty cells in 5 uL per well were dispensed into black, clear-bottom 1536-well plates. Twenty-three nL compound was transferred to the assay plate and cells were incubated 30 hours at 37 C. Medium was removed, cells were washed two times with PBS, and fluorescent cells were enumerated as objects between the sizes of 20 to 120 um width and depth using a laser-scanning microplate imager (Acumen Explorer Ex3, TTP Labtech).
(In general: The purpose of a counterscreen is to sort out artefacts and off-target activity.)
In the case of `Cc1ccc2ccc(C(Nc3cccc(Cl)c3)c3ccccn3)c(O)c2n1` (stereo not given), the result was inactive.
Same read-out and setting: the value for `CCOCc1ccc(O)c2ncccc12` was “inactive”; that for `O=C(CC(c1ccco1)S(=O)(=O)c1ccccc1)c1ccc(F)cc1` (stereo not given) was “inactive”; that for `CC(C)C(=O)NC(c1ccco1)c1cc([N+](=O)[O-])c2cccnc2c1O` (stereo not given) was “inactive”.
On the same count and under the same terms, the value for `CN1C(=S)SC(c2ccccc2)N(C)C1c1ccccc1` (stereo not given) was “inactive”; that for `CC(C)C(=O)NC(c1ccco1)c1cc(Cl)c2cccnc2c1O` (stereo not given) was “inactive”.
As for `COc1ccc(C)cc1NC(c1ccccn1)c1ccc2cccnc2c1O` (stereo not given), the result was inactive.
As to `CCNc1nc(NCC)nc(-n2nc(C)cc2C)n1`, the result was inactive.
Take `Oc1c(C(Nc2ccccn2)c2ccco2)cc(Cl)c2cccnc12` (stereo not given): the outcome was inactive.
On the same count and under the same terms, the value for `COC(=O)c1cccc(NC(c2ccccn2)c2ccc3cccnc3c2O)c1` (stereo not given) was “inactive”.
Still for that read-out and setting: the value for `Oc1c(C(Nc2ccccc2C(F)(F)F)c2ccccn2)ccc2cccnc12` (stereo not given) was “inactive”; that for `CC(C)C(=O)NC(c1ccco1)c1ccc2cccnc2c1O` (stereo not given) was “inactive”.
`O=C1OCCC1Sc1cccc2cccnc12` (stereo not given): the result was inactive.
The same measure, in the same setting: next, `CC(C)C(=O)NC(c1ccc(N(C)C)cc1)c1ccc2cccnc2c1O` (stereo not given): “inactive”; `O=C(CSc1cccc2cccnc12)Nc1ccccc1`: “inactive”; `O=C(Oc1cccc2cccnc12)c1ccc(Br)o1`: “inactive”.
Still for that read-out and setting: the value for `COc1cccc(C(=O)NC(c2ccco2)c2cc(Cl)c3cccnc3c2O)c1` (stereo not given) was “inactive”; that for `Oc1ccc(COCc2ccccc2)c2cccnc12` was “inactive”; that for `O=C(Cc1ccccc1)NC(c1ccco1)c1ccc2cccnc2c1O` (stereo not given) was “inactive”.
For the molecule `Cc1cc(C)n(-c2nc(NC(C)(C)C)nc(NC(C)(C)C)n2)n1`, the result was inactive.
With `Cc1cc(C)n(-c2nc(NC(C)C)nc(NC(C)(C)C)n2)n1`, the result was inactive.
The same measure, in the same setting: the value for `CC(C)C(=O)NC(c1ccc(C(C)C)cc1)c1cc(Cl)c2cccnc2c1O` (stereo not given) was “inactive”; that for `Oc1c(C(Nc2ccccn2)c2ccccn2)ccc2cccnc12` (stereo not given) was “inactive”; that for `COc1ccc(C)cc1N=Nc1ccc(O)c2ncccc12` was “inactive”.
Same read-out and setting: next, `O=C(CSc1cccc2cccnc12)N1CCCC1`: “inactive”; `CCCCC1CC1C(=O)Nc1ccc(OC)c(OC)c1` (stereo not given): “inactive”.
Still for that read-out and setting: the value for `COCc1cc(CN2CCN(C)CC2)c(O)c2ncccc12` was “inactive”.
Take `Cc1ccc(N=Nc2ccc(O)c3ncccc23)cc1C`: the result was inactive.
Regarding `COc1ccc(C(=O)NC(c2ccco2)c2cc(Cl)c3cccnc3c2O)cc1` (stereo not given), the result was inactive.
As to `Cc1cc(C)n(-c2nc(N(C)C)nc(N(C)C)n2)n1`, the result was inactive.
Still for that read-out and setting: next, `CN1CCN(Cc2cc(Cl)c3cccnc3c2O)CC1`: “inactive”; `Cc1cc(C)n(-c2nc(NC(C)C)nc(NC(C)C)n2)n1`: “inactive”.
Consider `COc1ccc(C(NC(=O)C(C)C)c2ccc3cccnc3c2O)cc1` (stereo not given), for which the outcome was inactive.
For the molecule `CCN(CC)c1ccc2cc(-c3nc4ccccc4[nH]3)c(=O)oc2c1`, the Potency was 0.41 µM [fluorescent] (active).
Consider `CC(C)C(=O)NC(c1ccc(Cl)cc1Cl)c1ccc2cccnc2c1O` (stereo not given), for which the result was inactive.
The same measure, in the same setting: the value for `Cc1cc(NC(c2ccccn2)c2ccc3cccnc3c2O)no1` (stereo not given) was “inactive”.
Same read-out and setting: the value for `CCNc1nc(NCC)nc(-n2cc(C(=O)c3cc(Cl)ccc3O)cn2)n1` was “inactive”; that for `CC(C)C(=O)NC(c1cccs1)c1cc(Cl)c2cccnc2c1O` (stereo not given) was “inactive”; that for `CCN1CSC(=S)N(CC)C1` was “inactive”.
As for `O=Nc1ccc(O)c2ncccc12`, the result was inactive.
